Assay results reported in the supplement of paper PMC10849652.
Of roughly 8,800 targets only a part is listed; those with a hit were picked by preference. About 0.5% of all pairs of compound and target were hits.

Experiments:
Assay in all cases: log2 fold change, soluble protein after heating vs DMSO (PISA); higher = thermal stabilisation; K562 lysate, 10 uM; active = over 0.2 and 3.5 SD of the protein, either way, in both replicates (recomputed)
[1] = compound: C#Cc1cccc(Nc2ncnc3cc(OCCOC)c(OCCOC)cc23)c1 [erlotinib]
Procedure, shortened: (§1)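 Quantification was by TMTpro 16plex LC-MS/MS with equalised channel sums, applied to the supernatant after 21,000xg for 90 min. Samples were crude K562 extract at 1 mg/mL protein in PBS pH 7.4 with 1 mM MgCl2, treated with 10 μM compound for 30 min, heated for 3 min across 48°C-58°C, pooled and brought to 0.5% NP-40 at 4°C. Values are log-two fold changes in thermal stability relative to solvent controls, from duplicates.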

[2] = compound: C/C(=N\NC(=O)C1=CC(=CC=C1)S(=O)(=O)N2CCOCC2)/C3=C(C=CC(=C3)Cl)O
Procedure, shortened: as §1

[3] = compound: C1=CC(=CC=C1C2=NC3=C(N2)C=C(C=C3)C(=O)N)OC4=CC=C(C=C4)Cl
Procedure, shortened: as §1

[4] = compound: C1=CC2=C(C=CC(=C2)/C=C\3/C(=O)NC(=NCC4=CC=CS4)S3)N=C1
Procedure, shortened: as §1

[5] = compound: C1=CC2=NC=CN=C2C=C1/C=C/3\C(=O)NC(=O)S3
Procedure, shortened: as §1

[6] = compound: C1=CC=C(C=C1)C2=NC(=C(N2)C3=CC=NC=C3)C4=CC(=C(C=C4)Cl)O
Procedure, shortened: as §1

[7] = compound: C1=CC=C2C(=C1)C3=NNC4=CC=CC(=C43)C2=O
Procedure, shortened: as §1

[8] = compound: C1CCN(C1)C(=O)NC2=CC=CC(=C2)NC3=NC=C(C(=N3)NCCC4=CN=CN4)Br
Procedure, shortened: as §1

[9] = compound: C1CN(CCC1(CC2=CC=C(C=C2)Cl)N)C3=NC=NC4=C3C=CN4
Procedure, shortened: as §1

[10] = compound: C1COCCN1CCN2C3=CC=CC=C3N=C2NC(=O)C4=CC(=CC=C4)[N+](=O)[O-] [IRAK-1-4 Inhibitor I]
Procedure, shortened: as §1

[11] = compound: C=CC(=O)N1CCC[C@@H](n2nc(-c3ccc(Oc4ccccc4)cc3)c3c(N)ncnc32)C1 [ibrutinib]
Procedure, shortened: as §1

[12] = compound: CC(=O)c1cnc2ccc(-c3cc(Cl)c(O)c(Cl)c3)nc2c1N[C@H]1CC[C@H](CN(C)C)CC1
Procedure, shortened: as §1

[13] = compound: CC(C)(C)Cn1c(N)nc2ccc(-c3[nH]c(C(C)(C)C)nc3-c3ccc(F)cc3)nc21 [ralimetinib]
Procedure, shortened: as §1

[14] = compound: CC(C)(O)CC(=O)NCCn1ccc2ncnc(Nc3ccc(Oc4cccc(C(F)(F)F)c4)c(Cl)c3)c21
Procedure, shortened: as §1

[15] = compound: CC(C)C1=C2N=C(C=C(N2N=C1)NCC3=CC=CC=C3)NCCCCCCN
Procedure, shortened: as §1

[16] = compound: CC1=C(C(CC(=O)N1)C2=CC=C(C=C2)C(F)(F)F)C(=O)NC3=C(C=C4C(=C3)C=NN4)F
Procedure, shortened: as §1

[17] = compound: CC1=C(C2=C(C=C1)C(=O)C3=CC=CC=C3N2CCCN)C
Procedure, shortened: as §1

[18] = compound: CC1=C(C=C(C=C1)NC(=O)C2=CC(=CC=C2)C(C)(C)C#N)NC3=CC4=C(C=C3)N=CN(C4=O)C
Procedure, shortened: as §1

[19] = compound: CC1=C(C=C(C=C1)NC(=O)C2=CC(=CC=C2)N(C)C)NC(=O)C3=CC=C(C=C3)O
Procedure, shortened: as §1

[20] = compound: CC1=CC=C(C=C1)SC2=C3C=C(SC3=CN=C2)C(=O)N
Procedure, shortened: as §1

Measured: log2 fold change

FMNL1 isoform 3 (UniProt O95466)
inactive: [1] -0.045 | [2] 0.045 | [3] -0.006 | [4] -0.102 | [5] -0.062 | [6] -0.004 | [7] 0.018 | [8] -0.006 | [9] 0.019 | [10] -0.009 | [11] 0.043 | [12] -0.002 | [13] 0.038 | [14] -0.02 | [15] 0.023 | [16] 0.099 | [17] 0.03 | [18] 0.073 | [19] 0.015 | [20] 0.001

FYB1 isoform 3 (UniProt O15117)
inactive: [1] -0.019 | [2] -0.043 | [3] -0.003 | [4] -0.073 | [5] 0.009 | [6] 0.015 | [7] -0.025 | [8] -0.012 | [9] 0.028 | [10] 0.024 | [11] -0.008 | [12] -0.01 | [13] -0.022 | [14] -0.008 | [15] 0.005 | [16] -0.017 | [17] -0.042 | [18] 0.059 | [19] 0.008 | [20] -0.013

ELF2 (UniProt Q15723)
Chain of UniProt Q15723 (Q15723 whole entry, looked up): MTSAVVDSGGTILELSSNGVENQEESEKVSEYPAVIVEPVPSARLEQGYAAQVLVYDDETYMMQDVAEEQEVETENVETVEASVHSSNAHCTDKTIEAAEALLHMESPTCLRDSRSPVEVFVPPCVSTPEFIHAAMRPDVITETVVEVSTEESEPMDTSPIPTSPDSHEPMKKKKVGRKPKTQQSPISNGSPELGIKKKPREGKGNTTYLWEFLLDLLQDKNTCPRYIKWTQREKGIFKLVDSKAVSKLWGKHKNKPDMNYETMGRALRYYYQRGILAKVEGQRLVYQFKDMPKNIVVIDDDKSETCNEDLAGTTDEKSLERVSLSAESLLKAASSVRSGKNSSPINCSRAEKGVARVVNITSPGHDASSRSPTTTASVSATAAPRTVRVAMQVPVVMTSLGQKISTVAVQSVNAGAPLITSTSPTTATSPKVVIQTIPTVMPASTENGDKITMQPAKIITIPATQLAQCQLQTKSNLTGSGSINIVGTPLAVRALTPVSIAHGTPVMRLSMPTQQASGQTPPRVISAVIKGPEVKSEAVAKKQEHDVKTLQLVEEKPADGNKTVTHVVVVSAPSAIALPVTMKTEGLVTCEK
inactive: [1] 0.023 | [2] -0.136 | [3] 0.059 | [4] -0.068 | [5] 0.07 | [6] -0.036 | [7] -0.056 | [8] 0.009 | [9] -0.022 | [10] -0.01 | [11] 0.07 | [12] 0.116 | [13] 0.013 | [14] -0.038 | [15] 0.006 | [16] -0.017 | [17] -0.066 | [18] 0.035 | [19] 0.022 | [20] -0.028

FHOD1 (UniProt Q9Y613)
inactive: [1] 0.005 | [2] 0.021 | [3] 0 | [4] 0.048 | [5] -0.02 | [6] -0.011 | [7] -0.016 | [8] -0.011 | [9] -0.009 | [10] -0.008 | [11] 0.001 | [12] 0.03 | [13] 0.041 | [14] -0.019 | [15] -0.002 | [16] -0.006 | [17] 0.006 | [18] 0.003 | [19] 0.025 | [20] -0.004

FKBP1A (UniProt P62942)
inactive: [1] -0.024 | [2] 0.063 | [3] 0.015 | [4] -0.061 | [5] 0 | [6] 0.024 | [7] 0.091 | [8] -0.044 | [9] 0.062 | [10] 0.071 | [11] 0.083 | [12] -0.103 | [13] 0.188 | [14] -0.054 | [15] 0.049 | [16] -0.022 | [17] -0.013 | [18] 0.084 | [19] 0.018 | [20] 0.187

EIF2B4 isoform 2 (UniProt Q9UI10)
Chain of UniProt Q9UI10 (Q9UI10 whole entry, looked up): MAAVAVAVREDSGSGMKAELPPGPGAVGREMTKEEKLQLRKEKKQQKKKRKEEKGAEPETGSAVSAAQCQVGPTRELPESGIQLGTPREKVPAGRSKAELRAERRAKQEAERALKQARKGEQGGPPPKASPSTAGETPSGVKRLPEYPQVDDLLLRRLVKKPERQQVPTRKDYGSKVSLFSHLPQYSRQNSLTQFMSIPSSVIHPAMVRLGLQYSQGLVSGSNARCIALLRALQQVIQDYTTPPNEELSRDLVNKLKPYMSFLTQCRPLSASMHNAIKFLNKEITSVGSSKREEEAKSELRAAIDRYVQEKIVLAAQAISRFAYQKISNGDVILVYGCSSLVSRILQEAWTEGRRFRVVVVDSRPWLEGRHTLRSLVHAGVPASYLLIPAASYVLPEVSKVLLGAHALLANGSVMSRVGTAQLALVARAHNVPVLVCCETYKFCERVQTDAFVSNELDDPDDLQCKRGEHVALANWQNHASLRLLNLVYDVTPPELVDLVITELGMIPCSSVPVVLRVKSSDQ
inactive: [1] 0.031 | [2] 0.027 | [3] 0.008 | [4] 0.041 | [5] 0.009 | [6] 0.013 | [7] -0.04 | [8] -0.006 | [9] -0.008 | [10] 0.03 | [11] 0.011 | [12] 0.011 | [13] 0.009 | [14] -0.005 | [15] -0.036 | [16] -0.004 | [17] -0.036 | [18] 0.001 | [19] -0.005 | [20] 0.04

EXOC6 (UniProt Q8TAG9)
inactive: [1] 0 | [2] -0.045 | [3] -0.062 | [4] -0.058 | [5] -0.044 | [6] 0.005 | [7] -0.043 | [8] 0.018 | [9] 0.008 | [10] 0.013 | [11] 0 | [12] 0.072 | [13] 0.034 | [14] -0.018 | [15] -0.049 | [16] 0.048 | [17] 0.049 | [18] -0.022 | [19] 0.042 | [20] 0.01

FIGNL1 (UniProt Q6PIW4)
Chain of UniProt Q6PIW4 (Q6PIW4 whole entry, looked up): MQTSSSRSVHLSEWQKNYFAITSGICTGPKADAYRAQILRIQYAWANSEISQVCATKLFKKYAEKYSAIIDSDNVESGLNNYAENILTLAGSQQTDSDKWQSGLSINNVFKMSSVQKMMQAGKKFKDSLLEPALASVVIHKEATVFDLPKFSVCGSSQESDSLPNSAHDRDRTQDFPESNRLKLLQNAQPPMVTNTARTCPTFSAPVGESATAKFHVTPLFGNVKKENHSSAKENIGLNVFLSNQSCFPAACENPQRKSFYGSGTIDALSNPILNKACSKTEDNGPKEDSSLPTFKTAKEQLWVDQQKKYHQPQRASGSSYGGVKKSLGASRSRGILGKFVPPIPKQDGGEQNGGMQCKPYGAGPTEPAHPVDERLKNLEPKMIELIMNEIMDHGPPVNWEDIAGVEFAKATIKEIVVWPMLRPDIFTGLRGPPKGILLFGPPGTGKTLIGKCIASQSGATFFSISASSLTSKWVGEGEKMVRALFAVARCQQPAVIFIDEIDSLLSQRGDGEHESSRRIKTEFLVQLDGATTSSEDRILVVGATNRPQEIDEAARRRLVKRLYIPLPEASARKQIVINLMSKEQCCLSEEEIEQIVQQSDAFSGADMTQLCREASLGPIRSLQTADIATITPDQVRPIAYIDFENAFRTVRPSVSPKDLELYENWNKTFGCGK
inactive: [1] -0.008 | [2] -0.019 | [3] -0.025 | [4] 0.005 | [5] -0.011 | [6] -0.005 | [7] -0.015 | [8] 0.035 | [9] 0.006 | [10] 0.008 | [11] 0 | [12] 0.063 | [13] 0.04 | [14] 0.022 | [15] -0.006 | [16] -0.067 | [17] 0.008 | [18] -0.002 | [19] 0.02 | [20] 0.037

EHD2 (UniProt Q9NZN4)
Chain of UniProt Q9NZN4 (Q9NZN4 whole entry, looked up): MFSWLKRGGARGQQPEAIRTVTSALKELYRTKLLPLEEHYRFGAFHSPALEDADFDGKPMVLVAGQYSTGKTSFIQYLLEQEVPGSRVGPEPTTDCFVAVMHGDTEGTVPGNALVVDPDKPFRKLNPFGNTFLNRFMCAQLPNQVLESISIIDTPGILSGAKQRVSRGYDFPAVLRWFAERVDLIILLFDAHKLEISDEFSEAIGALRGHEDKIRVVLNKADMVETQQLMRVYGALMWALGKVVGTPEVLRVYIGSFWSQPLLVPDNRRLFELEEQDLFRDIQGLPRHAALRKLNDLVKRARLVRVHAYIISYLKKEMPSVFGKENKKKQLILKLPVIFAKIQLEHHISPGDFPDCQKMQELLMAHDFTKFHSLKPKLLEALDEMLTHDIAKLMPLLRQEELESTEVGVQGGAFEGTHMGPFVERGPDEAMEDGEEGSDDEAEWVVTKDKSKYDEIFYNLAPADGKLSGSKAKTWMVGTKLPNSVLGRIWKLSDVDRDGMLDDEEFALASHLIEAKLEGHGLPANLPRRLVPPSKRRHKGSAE
inactive: [1] 0.048 | [2] -0.167 | [3] -0.043 | [4] -0.063 | [5] 0.012 | [6] -0.002 | [7] -0.071 | [8] -0.004 | [9] 0.012 | [10] 0.01 | [11] -0.004 | [12] 0.035 | [13] 0.054 | [14] -0.027 | [15] -0.005 | [16] 0.066 | [17] 0.063 | [18] 0.019 | [19] 0.059 | [20] 0.017

ENSA isoform 3 (UniProt O43768)
Chain of UniProt O43768 (O43768 whole entry, looked up): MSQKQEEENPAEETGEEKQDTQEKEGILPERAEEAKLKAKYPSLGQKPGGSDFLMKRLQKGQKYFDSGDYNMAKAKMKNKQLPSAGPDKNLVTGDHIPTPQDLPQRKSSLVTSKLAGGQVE
inactive: [1] -0.034 | [2] 0.032 | [3] 0 | [4] -0.013 | [5] -0.047 | [7] 0.013 | [8] 0.006 | [9] 0.006 | [10] -0.004 | [11] 0.042 | [12] 0.015 | [13] -0.019 | [14] 0.02 | [15] -0.013 | [16] -0.016 | [17] 0.039 | [18] -0.042 | [19] -0.057 | [20] -0.01
active: [6] -0.459

EXOC2 (UniProt Q96KP1)
Chain of UniProt Q96KP1 (Q96KP1 whole entry, looked up): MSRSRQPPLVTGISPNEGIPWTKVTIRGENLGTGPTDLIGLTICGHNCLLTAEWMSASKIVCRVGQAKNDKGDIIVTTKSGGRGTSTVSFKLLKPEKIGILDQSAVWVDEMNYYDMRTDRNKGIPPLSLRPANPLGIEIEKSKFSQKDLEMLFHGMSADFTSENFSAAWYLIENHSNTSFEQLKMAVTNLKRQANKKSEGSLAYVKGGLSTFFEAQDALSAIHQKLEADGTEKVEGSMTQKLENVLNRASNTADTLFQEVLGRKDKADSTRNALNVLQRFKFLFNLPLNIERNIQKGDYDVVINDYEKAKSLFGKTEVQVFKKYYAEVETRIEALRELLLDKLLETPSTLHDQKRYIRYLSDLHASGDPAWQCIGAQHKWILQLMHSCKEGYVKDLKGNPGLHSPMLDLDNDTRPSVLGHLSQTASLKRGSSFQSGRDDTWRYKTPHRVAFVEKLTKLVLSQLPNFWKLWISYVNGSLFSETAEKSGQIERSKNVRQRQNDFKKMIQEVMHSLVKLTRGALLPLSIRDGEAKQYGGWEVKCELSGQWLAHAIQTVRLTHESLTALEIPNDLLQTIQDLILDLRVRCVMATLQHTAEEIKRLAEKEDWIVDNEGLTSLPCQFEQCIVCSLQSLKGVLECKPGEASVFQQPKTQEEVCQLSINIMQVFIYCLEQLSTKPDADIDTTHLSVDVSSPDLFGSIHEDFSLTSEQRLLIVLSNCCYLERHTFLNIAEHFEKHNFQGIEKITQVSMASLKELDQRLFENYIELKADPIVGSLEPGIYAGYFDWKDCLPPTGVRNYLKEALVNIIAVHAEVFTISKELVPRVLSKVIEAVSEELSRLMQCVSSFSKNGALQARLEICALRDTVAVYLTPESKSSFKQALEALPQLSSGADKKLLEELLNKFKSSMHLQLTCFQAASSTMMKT
inactive: [1] 0.011 | [2] -0.008 | [3] -0.028 | [4] 0.049 | [5] -0.008 | [6] -0.001 | [7] -0.042 | [8] -0.018 | [9] 0.016 | [10] 0.009 | [11] 0.014 | [12] 0.003 | [13] 0.049 | [14] -0.027 | [15] -0.022 | [16] 0.01 | [17] -0.019 | [18] 0.016 | [19] 0.032 | [20] 0.004

FIG4 (UniProt Q92562)
Chain of UniProt Q92562 (Q92562 whole entry, looked up): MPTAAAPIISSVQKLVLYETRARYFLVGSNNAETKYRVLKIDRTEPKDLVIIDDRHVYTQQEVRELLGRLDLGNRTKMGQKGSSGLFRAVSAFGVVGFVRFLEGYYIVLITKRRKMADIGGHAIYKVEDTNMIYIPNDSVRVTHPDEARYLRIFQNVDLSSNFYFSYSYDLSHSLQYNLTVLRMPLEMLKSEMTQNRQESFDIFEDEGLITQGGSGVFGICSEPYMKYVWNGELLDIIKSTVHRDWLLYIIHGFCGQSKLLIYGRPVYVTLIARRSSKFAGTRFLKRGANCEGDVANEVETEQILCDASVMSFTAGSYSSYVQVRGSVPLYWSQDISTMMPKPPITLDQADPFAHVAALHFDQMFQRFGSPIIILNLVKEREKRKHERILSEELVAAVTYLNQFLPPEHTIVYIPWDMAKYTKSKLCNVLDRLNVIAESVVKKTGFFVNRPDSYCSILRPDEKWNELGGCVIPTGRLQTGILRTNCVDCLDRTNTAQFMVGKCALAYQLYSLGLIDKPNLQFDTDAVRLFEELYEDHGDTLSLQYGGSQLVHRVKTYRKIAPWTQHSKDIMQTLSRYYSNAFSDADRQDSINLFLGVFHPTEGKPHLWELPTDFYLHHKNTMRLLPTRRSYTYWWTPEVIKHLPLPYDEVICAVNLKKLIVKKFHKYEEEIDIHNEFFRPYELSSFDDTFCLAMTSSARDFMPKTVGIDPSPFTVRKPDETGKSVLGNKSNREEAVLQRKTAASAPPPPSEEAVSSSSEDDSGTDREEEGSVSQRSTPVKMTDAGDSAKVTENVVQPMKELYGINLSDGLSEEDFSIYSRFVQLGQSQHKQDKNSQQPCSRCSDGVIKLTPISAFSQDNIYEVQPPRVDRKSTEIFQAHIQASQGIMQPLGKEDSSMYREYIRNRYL
inactive: [1] 0.032 | [2] -0.032 | [3] -0.029 | [4] 0 | [5] 0.007 | [6] 0.064 | [7] 0.02 | [8] 0.061 | [9] -0.053 | [10] 0.003 | [11] 0.14 | [12] -0.07 | [13] -0.01 | [14] -0.115 | [15] -0.012 | [16] -0.248 | [17] 0.029 | [18] -0.093 | [19] -0.085 | [20] 0.012

EIF2B3 (UniProt Q9NR50)
Chain of UniProt Q9NR50 (Q9NR50 whole entry, looked up): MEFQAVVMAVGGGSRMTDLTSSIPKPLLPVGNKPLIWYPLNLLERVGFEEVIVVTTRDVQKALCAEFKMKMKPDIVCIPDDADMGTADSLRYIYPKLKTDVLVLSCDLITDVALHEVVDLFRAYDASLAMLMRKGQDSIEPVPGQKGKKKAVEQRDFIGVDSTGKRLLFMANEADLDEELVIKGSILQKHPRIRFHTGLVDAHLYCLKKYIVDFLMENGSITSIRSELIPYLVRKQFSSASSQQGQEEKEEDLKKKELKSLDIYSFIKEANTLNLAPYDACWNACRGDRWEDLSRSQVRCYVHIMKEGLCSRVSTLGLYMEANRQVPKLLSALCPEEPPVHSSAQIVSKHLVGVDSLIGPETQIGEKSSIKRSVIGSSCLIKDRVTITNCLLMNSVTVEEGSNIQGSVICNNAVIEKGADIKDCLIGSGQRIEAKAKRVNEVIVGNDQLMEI
inactive: [1] 0.01 | [2] 0.029 | [3] -0.019 | [4] -0.009 | [5] 0.024 | [6] 0.001 | [7] -0.003 | [8] 0.014 | [9] 0.018 | [10] -0.01 | [11] 0.007 | [12] 0.02 | [13] 0.011 | [14] 0.005 | [15] 0.004 | [16] -0.004 | [17] -0.007 | [18] 0.043 | [19] 0.021 | [20] -0.004

EDARADD (UniProt Q8WWZ3)
Chain of UniProt Q8WWZ3 (Q8WWZ3 whole entry, looked up): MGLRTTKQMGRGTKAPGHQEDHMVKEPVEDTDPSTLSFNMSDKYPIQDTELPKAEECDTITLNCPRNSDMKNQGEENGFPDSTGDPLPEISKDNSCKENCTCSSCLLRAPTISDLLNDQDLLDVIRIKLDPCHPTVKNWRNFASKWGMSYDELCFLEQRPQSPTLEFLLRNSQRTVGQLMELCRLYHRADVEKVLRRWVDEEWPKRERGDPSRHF
inactive: [1] 0.013 | [2] -0.022 | [3] 0.045 | [4] 0.019 | [5] -0.027 | [6] 0.049 | [7] -0.03 | [8] -0.035 | [9] -0.064 | [10] 0.031 | [11] 0.22 | [12] -0.019 | [13] -0.003 | [14] -0.071 | [15] -0.008 | [16] -0.007 | [17] 0.062 | [18] 0.041 | [19] 0.017 | [20] -0.035

FAM98A (UniProt Q8NCA5)
inactive: [1] -0.004 | [2] -0.026 | [3] 0.028 | [4] -0.048 | [5] -0.02 | [6] 0.01 | [7] 0.014 | [8] -0.05 | [9] -0.017 | [10] -0.04 | [11] -0.033 | [12] -0.019 | [13] 0.046 | [14] 0.008 | [15] 0.014 | [16] 0.04 | [17] -0.045 | [18] 0.008 | [19] 0.035 | [20] 0.029
